The values below come from PubChem BioAssay (Tox21).

Inconclusive results are not listed. A call without a number means that no potency is given here. The source made the active and inactive calls. Calls come from the whole dose curve; as a rule, active = well fitted cell-killing curve with a large enough effect in the repeat runs; inconclusive = weak or mixed curves, or effect the other way; inactive = flat fitted curve, though single readings scatter.
Potency is the fitted concentration of half-maximal effect.

A short description of the assay: Nuclear factor erythroid 2-related factor 2/antioxidant responsive element (Nrf2/ARE) small molecule agonists: qHTS cell viability counter screen in human keratinocytes (AID 1919968). Note: nearly all actives have a fitted effect of over 55% in size. The settings on record: KeratinoSens HaCaT ARE cells viability, CellTiter-Fluor, 24 h; series mostly up to 92.4 µM. A digest of the protocol:
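After a 5 h attachment period, ARE-reporter keratinocytes were dosed with compounds in DMSO and then cultured 23 h at 37 C. Cell viability came from CellTiter-Fluor signal read after a further 1 h.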
(In general: qHTS replaces the single test concentration by a dilution series.)
As to `CC(=O)c1ccc(Cl)c(Cl)c1Cl`, the Potency entry is “inactive”.
Regarding `O=C(O)CCC(=O)c1ccc(-c2ccccc2)cc1`, the Potency entry was “inactive”.
As for `CCCCCCCCOC(C)=O`, the Potency entry was “inactive”.
For `O=C(Nc1ccc2c(O)c(N=Nc3ccc(N=Nc4ccc(S(=O)(=O)O)cc4)cc3)c(S(=O)(=O)O)cc2c1)c1ccccc1`, the Potency was 30.6 µM (active).
On to `CC(C)(C)C(=O)/C=C/c1ccc(Cl)cc1`, for which the Potency entry is “inactive”.
Turning to `OCC(O)[C@@H](O)[C@H](O)[C@H](O)CO[C@H]1O[C@H](CO)[C@@H](O)[C@H](O)[C@H]1O` (some centres undefined), the Potency result is “inactive”.
As for `C[C@@H](CN1CC(=O)NC(=O)C1)N1CC(=O)NC(=O)C1`, the Potency entry is “inactive”.
The entry for `Cc1ccsc1C(=CCCN1CCC[C@@H](C(=O)O)C1)c1sccc1C` is “inactive”; for `CCCCCCCCCCC(=O)O` it is “inactive”; for `CCOc1nc2cccc(C(=O)O)c2n1Cc1ccc(-c2ccccc2-c2nn[nH]n2)cc1` it is “inactive”.
The entry for `CCCc1nc2c(C)cc(-c3nc4ccccc4n3C)cc2n1Cc1ccc(-c2ccccc2C(=O)O)cc1` is “inactive”; for `CCOCCOCCOC(C)=O` it is “inactive”; for `CO[Si](C)(OC)c1ccccc1` it is “inactive”.
As for `Cc1ccc(N(CC2=NCCN2)c2cccc(O)c2)cc1`, the Potency result was “inactive”.
To `COC(=O)c1ccccc1Cl` belongs “inactive”; to `CNS(=O)(=O)Cc1ccc2[nH]cc(CCN(C)C)c2c1`, “inactive”; to `CCCCCCCCCC#N`, “inactive”.
Regarding `CCOC(=O)CCCCCCCCC(=O)OCC`, the Potency entry was “inactive”.
As for `COc1cccc(O)c1`, the Potency entry is “inactive”.
As for `CC[C@H]1OC(=O)[C@H](C)[C@@H](O[C@H]2C[C@@](C)(OC)[C@@H](O)[C@H](C)O2)[C@H](C)[C@@H](O[C@@H]2O[C@H](C)C[C@H](N(C)C)[C@H]2O)[C@](C)(OC)C[C@@H](C)C(=O)[C@H](C)[C@@H](O)[C@]1(C)O`, the Potency result was “inactive”.
Turning to `[O-][n+]1cccc(CO)c1`, the Potency entry was “inactive”.
On to `CC1OCCC1=O` (centres undefined), for which the Potency entry was “inactive”.
For the molecule `CC(C)=CCC/C(C)=C/CC/C(C)=C/CO`, the Potency result was “inactive”.
The entry for `O=[N+]([O-])c1cc(Cl)c(Cl)c(Cl)c1Cl` is “inactive”.
Turning to `COCCOCC(OC)OC`, the Potency entry was “inactive”.
For the molecule `ClC(Cl)(Br)Br`, the Potency result was “inactive”.
As for `N[C@H]1CN(c2c(F)cc3c(=O)c(C(=O)O)cn(C4C[C@H]4F)c3c2Cl)CC12CC2` (some centres undefined), the Potency entry is “inactive”.
The entry for `CCC(=O)c1cccc(Cl)c1` is “inactive”; for `CC(C)(C)NC[C@H](O)COc1cccc2c1CCCC2=O` it is “inactive”.
In the case of `CN(C)CCOC1=Cc2ccccc2Sc2ccc(Cl)cc21`, the Potency result is “inactive”.
As for `COc1cc2nc(Cl)nc(N)c2cc1OC`, the Potency result was “inactive”.
Turning to `O=C1CCCc2c(O)cccc21`, the Potency entry was “inactive”.
As to `C=CC(=O)O`, the Potency entry is “inactive”.
With `Cc1c(C)c2c(c(C)c1O)CC[C@@](C)(CCC[C@H](C)CCC[C@H](C)CCCC(C)C)O2`, the Potency result is “inactive”.
As for `OC[C@@H](O)C(O)[C@@H](O)CO` (some centres undefined), the Potency result is “inactive”.
As to `C[C@H](CCC(=O)O)[C@H]1CC[C@H]2[C@@H]3[C@H](O)C[C@@H]4C[C@H](O)CC[C@]4(C)[C@H]3C[C@H](O)[C@]12C`, the Potency entry was “inactive”.
The entry for `Cc1ccco1` is “inactive”.
Consider `CN(C)c1ccc(C(c2ccccc2)c2ccc(N(C)C)cc2)cc1`, for which the Potency result is “inactive”.
To `CCCCOC(=O)C(C)Oc1ccc(Oc2ccc(C(F)(F)F)cn2)cc1` (centres undefined) belongs “inactive”.
